Out of some 270,000 compounds screened, about 5,800 (2.1%) were called active. Another 16% or so got no clear call; they are omitted. What follows is part of a selection rich in actives, with near analogues and random picks from the rest. The source holds several records for some structures; these can differ, active in one and inactive in another. A number with no mark means an inactive call. Calls come from the whole dose curve; as a rule, active = well fitted inhibition curve with a large enough effect; inconclusive = small, poorly fitted or top-dose-only effect; inactive = flat fitted curve, though single readings scatter.
Target: Microtubule-associated protein tau (Homo sapiens) (UniProt P10636)
Sequence (P10636 561-689 P618L limits assumed): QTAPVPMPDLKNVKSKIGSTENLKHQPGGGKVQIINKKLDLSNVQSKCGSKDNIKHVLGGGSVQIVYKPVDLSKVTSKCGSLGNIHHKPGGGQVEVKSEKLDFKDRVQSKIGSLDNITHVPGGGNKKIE
Experiment: qHTS for Inhibitors of Tau Fibril Formation, Thioflavin T Binding; note: nearly all actives have a fitted effect of over 55% in size
Details: recombinant tau K18 P301L (four-repeat tau fragment), heparin-induced fibrillization, ThT fluorescence; series mostly up to 57.4 µM; activity, negative = inhibition: at the top concentration
Source text: NIH Molecular Libraries Probe Production Network [MLPCN]
NIH Chemical Genomics Center [NCGC]
Assay Provider: Carlo Ballatore, University of Pennsylvania
The microtubule-associated protein tau is an abundant protein in the axons of neurons that stabilizes microtubules. With its ability to modulate microtubule dynamics, tau contributes directly or indirectly, to key structural and regulatory cellular functions. Particularly important is the influence tau exerts on axonal transport, which allows signaling molecules, trophic factors and other essential cellular constituents to travel along the axons. Under pathological conditions, tau becomes sequestered into insoluble aggregates called neurofibrillary tangles. This phenomenon is believed to have pathological consequences by promoting axonal transport deficits that ultimately lead to synaptic dysfunction and neuronal loss. To identify inhibitors of tau aggregation, a heparin-induced tau fibril formation assay was used that employed a recombinantly expressed fragment of tau, K18 (Q242-E372), bearing a P301L mutation (Gustke et al. 1994; Hong et al. 1998). This assay monitors tau fibrillization by Thioflavin T (ThT) fluorescence.
Gustke, N., B. Trinczek, et al. (1994). "Domains of tau protein and interactions with microtubules." Biochemistry 33(32): 9511-22.
Hong, M., V. Zhukareva, et al. (1998).
Li, W. and V. M. Lee (2006).
von Bergen, M., S. Barghorn, et al. (2001). "Mutations of tau protein in frontotemporal dementia promote aggregation of paired helical filaments by enhancing local beta-structure." J Biol Chem 276(51): 48165-74.
NCGC Assay Protocol Summary:
For screening, 2 uL/well human K18 P301L (15 uM unlabeled and 0.24 uM Alexa 594-labeled tau, final concentrations) in reagent buffer (100 mM sodium acetate pH 7) was dispensed into black solid 1536-well plates (Grenier) using a solenoid-based dispenser. Following transfer of 23 nL compound or DMSO vehicle by a pin tool, 2 uL/well heparin (20 uM final concentration) in reagent buffer was added and the plate centrifuged 15 s at 1000 RPM. Plates were incubated 6 hr at 37 C and then 1 uL/well ThT (30 uM final concentration) was added. After a 1 hr ambient incubation, the plates were read by an Envision (Perkin Elmer) to monitor ThT fluorescence (450/8 nm excitation and 510/23 nm emission).
Keywords: NIH Roadmap, MLPCN, MLI, MLSMR, NCGC, qHTS, tau, tauopathies, Alzheimer's disease, fibril, neurodegeneration, aggregation
% is set by controls: 0 for no effect and ±100 for the full control effect; potency is the fitted concentration of half-maximal effect.

Row | Structure (SMILES) | activity, negative = inhibition | Potency
1 | CCOc1cc(C2C(C(=O)OC)=C(C)NC3=C2C(=O)c2ccccc23)ccc1O (configuration not stated) | – | 14.1 µM (active)
2 | COc1ccc(N2C(=O)CS(=O)(=O)C23C(=O)N(Cc2ccc(C)cc2)c2ccccc23)cc1Cl (configuration not stated) | -11.1% | –
3 | CCOc1ccccc1NC(=O)Cn1c(=O)n(Cc2ccccc2)c(=O)c2c(C)c(C(=O)N(C)C)sc21 | -3.85% | –
4 | CC(=O)NCCC(=O)Nc1cc(S(=O)(=O)N2CCOCC2)ccc1N1CCOCC1 | 1.5% | –
5 | COc1ccc(/C=N/S(=O)(=O)c2ccccc2)cc1OC | 8.82% | –
6 | Cc1ccc(-c2cc(-c3coc4ccccc4c3=O)c3c(n2)-c2cc(Cl)ccc2OC3)cc1 | -12.1% | –
7 | CCOc1ccc(CNCc2c(C(=O)O)c(C)n(Cc3cccc(OC)c3)c2C)cc1OC | -12.9% | –
8 | CC1(OC(=O)CCc2ccccc2)C(=O)C=C2C=C(c3ccc(C#N)cc3)N(CCc3ccccn3)C=C2C1=O (configuration not stated) | 5.29% [at 11.5 µM] | 28.2 µM (active)
9 | COc1ccc(/C=C(/CC(=O)Nc2ccc(C)cc2)c2nc3ccccc3s2)cc1 | -13.3% | –
10 | COc1ccc2nc(NC(=O)c3ccc(Br)s3)sc2c1 | -9.29% | –
11 | COc1ccc(Cl)cc1S(=O)(=O)N1CCC(c2ccncc2)CC1 | -4.64% | –
12 | NC(=O)c1sc2nc3c(c(-c4ccccc4)c2c1N)CCC3 | -18% | –
13 | O=c1cc(N2CCN(Cc3ccccc3)CC2)c(-c2ccccc2)n[nH]1 | -8.74% | –
14 | COc1ccccc1N1CCN(c2ccc(=O)n(CC(=O)NCc3ccc(OC(C)C)cc3)n2)CC1 | -18.5% | –
15 | Fc1ccccc1Oc1ncnc2c1oc1ccccc12 | 0.723% | –
16 | Cc1cc(C(=O)N/N=C/c2ccc(O)c([N+](=O)[O-])c2)c(C)n1-c1ccc(F)cc1 | – | 14.1 µM (active)
17 | Cc1ccc2c(=O)c(C(=O)c3ccc(F)cc3)cn(CC(=O)NC3CCCCC3)c2n1 | -15% | –
18 | Oc1ccc(N=Cc2sc3ccccc3c2Cl)cc1 | – | 7.08 µM (active)
19 | CCN(CC)c1ccc(/C=N/Nc2nc(C)cc(C)n2)c(O)c1 | 4.14% | –
20 | COc1ccc2oc(=O)c(C(=O)O)cc2c1 | -0.466% | –
21 | Cc1cc(C)cc(NC(=O)Cn2nc(N3CCN(c4ccccc4)CC3)ccc2=O)c1 | -11.4% | –

Row | Structure (SMILES) | activity, negative = inhibition | Potency
22 | CCCN(CC(=O)Nc1ccc(C(N)=O)cc1)CC(=O)Nc1ccccc1C | -3.27% | –
23 | Cc1ccc(C(=O)NCCNC(=O)c2ccccc2)cc1 | -12.8% | –
24 | CC[C@@H]1Cc2cc(O)ccc2C2=C1c1ccc(O)cc1C[C@H]2CC | – | 17.8 µM (active)
25 | CCOC(=O)c1c(-c2ccccc2)csc1NC(=S)NC(=O)c1ccccc1 | -20% | –
26 | Nc1nc(SCc2ccccc2Cl)n[nH]1 | -8% | –
27 | CC1CCCN(c2nc3c(S(=O)(=O)c4ccc(C(C)C)cc4)nnn3c3ccsc23)C1 (configuration not stated) | 4.44% | –
28 | COc1ccc(N=Cc2c(O)[nH]c3ccccc23)cc1OC | – | 14.1 µM (active)
29 | COc1cc(/C=N\Nc2nc(-c3cccs3)c(NC(C)=O)s2)ccc1O | – | 15.8 µM (active)
30 | Cc1ccc(-n2[nH]c(C)c(/C=N/N3C(=O)c4cccc5cccc(c45)C3=O)c2=O)cc1 | – | 22.4 µM (active)
31 | COc1cccc(-c2cc(C(=O)Nc3ccc(C)cc3)[nH]n2)c1 | 16.5% | –
32 | CC(C)(C)c1nnc(NC(=O)C2c3ccccc3Oc3ccccc32)s1 | – | 22.4 µM (active)
33 | Cc1c(/C=N/N2C(=O)C3C4C=CC(C4)C3C2=O)c2ccccc2n1C (configuration not stated) | -16.2% | –
34 | COCCN(Cc1ccco1)C(=O)Cn1ncc2c([nH]c3ccccc32)c1=O | 4.47% | –
35 | O=C(Nc1ccc(F)cc1F)c1ccc2c(=O)n3c(nc2c1)CCCCC3 | -11.2% | –
36 | CCN(CC)c1ccc(NC(=O)CN2C(=O)c3cccnc3Oc3ccc(Cl)cc32)c(C)c1 | -3.19% | –
37 | O=C(Cc1ccc(F)cc1)N/N=C/c1ccc2c(c1)OCO2 | 6.78% | –
38 | COc1ccc(C)cc1N(C)C(=O)c1c(C)oc2ncnc(N3CCOCC3)c12 | -4.51% | –
39 | COCCNC(=O)CCCN1C(=O)c2ccccc2Sc2ncccc21 | -0.918% | –
40 | Oc1ccc(CNc2ccccc2O)cc1 | – | 14.1 µM (active)
41 | COc1ccc(N2CCN(C3CC(=O)N(c4ccc5c(c4)OCCO5)C3=O)CC2)cc1 (configuration not stated) | -18.6% | –
42 | COc1ccc(/C=C/C(=O)c2ccc(OC)cc2O)cc1 | – | 5.01 µM (active)

Row | Structure (SMILES) | activity, negative = inhibition | Potency
43 | Cc1cccn2c(=O)c(C(=O)NC(C)c3ccccc3)cnc12 (configuration not stated) | 5.77% | –
44 | O=S(=O)(NCCc1nnc2ccc(SCc3ccc(Cl)cc3Cl)nn12)c1ccccc1 | -9.95% | –
45 | CC(CC(=O)N1CCN(c2ccccc2)CC1)c1ccccc1 (configuration not stated) | -1.05% | –
46 | COCCn1c(C)cc(C2=NNC(=Nc3ccc(F)cc3)SC2)c1C | -6.48% | –
47 | CCc1cccc(NC(=O)CN(c2ccc(C)c(C)c2)S(=O)(=O)c2ccsc2C(=O)OC)c1 | 1.04% | –
48 | O=C(Nc1cnccn1)c1cccnc1 | -5.4% | –
49 | O=C(O)c1ccccc1C(=O)Nc1ccccc1[N+](=O)[O-] | -2.3% | –
50 | COc1ccccc1CSc1nc2ccccc2[nH]1 | -17.4% | –
51 | O=C(CCN1C(=O)c2ccccc2C1=O)Nc1cccc(F)c1 | -9.93% | –
52 | CCS(=O)(=O)N1CCC(n2c(C)nc3cccnc32)CC1 | -1.27% | –
53 | CCCCC1=CC2=CC(=O)C(C)(OC(=O)CC)C(=O)C2=CN1CCCOC(C)C (configuration not stated) | 0.166% [at 11.5 µM] | –
54 | N#C/C(=C\c1ccccc1C(F)(F)F)C(=O)Nc1ccccc1F | -2.13% | –
55 | CCCc1nn2c(=O)cc(COC(=O)c3ccc(NC(=O)COc4ccc(F)cc4)cc3)nc2s1 | 3.87% | –
56 | Cc1ccc(OC(=O)CSc2nnc(-c3cccs3)o2)cc1 | 4.84% | –
57 | COc1cccc(NC(=O)c2ccc3nc(CCc4ccccc4)oc3c2)c1 | -15.7% | –
58 | CCc1nc2cccnc2n1-c1ccc(CC(=O)Nc2c(C)cccc2C)cc1 | -7.47% | –
59 | Cn1c(=O)c2c(n3c4ccccc4nc13)NC(=O)CC2c1cccc(Cl)c1 (configuration not stated) | -2.25% | –
60 | COc1ccc(C(=O)Nc2ccc3c(c2)OCO3)cc1OC | -17.1% | –
61 | COc1cccc(C(=O)Nc2nnc(S(=O)(=O)N3CCOCC3)s2)c1 | – | 3.16 µM (active)

Reference: PubChem BioAssay AID1460 (National Center for Advancing Translational Sciences (NCATS), 2008)
